Bioassay records from PubChem.
Compounds with a hit are over-represented: about 19% of the library has one in this group of screens.
HT1080NT lethal – qHTS for induction of synthetic lethality in tumor cells producing 2HG: qHTS for the HT-1080-NT fibrosarcoma cell line. HT-1080-NT fibrosarcoma viability, CellTiter-Glo ATP luminescence, 48 h. Potency, µM (top dose mostly 46.1 µM), without a hit: at the top dose activity, negative = less viability, most hits filed as cytotoxic. 360,000 compounds, 1.6% hits. AID 686970, 2013;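 note: NT is the 2HG producing partner of a matched IDH1 knockdown line; potency is the fitted concentration of half-maximal effect; 0% = DMSO-treated cells and -100% = media-only wells without cells; nearly all actives have a fitted effect of over 55% in size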
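Read-out is CellTiter-Glo luminescence after 10 minutes at room temperature, following 48 hours' compound treatment of HT-1080-NT cells (750 cells/well, RPMI, 5% FBS, 37 degrees C).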
DT40 TDP1 CPT – qHTS for Inhibitors of human tyrosyl-DNA phosphodiesterase 1 (TDP1): qHTS in cells in presence of CPT; 420,000 compounds, 12% hits; chicken DT40 Tdp1-/-;hTDP1 cells + 20 nM CPT, ATP luminescence, 48 h; AID 686979, 2013; Potency, µM (doses to about 46.2 µM), without a hit: top-dose activity change, negative = growth inhibition, usual class: inhibitors; note: potency is the fitted concentration of half-maximal effect; nearly all actives have a fitted effect of over 55% in size
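Chicken DT40 Tdp1-/- cells complemented with human TDP1, 400 cells/well, exposed to compounds plus 20 nM camptothecin for at least 48 h at 37 C; viability read as ATP content by CellTiter-Glo luminescence.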
HT1080 IDH1KD tx – qHTS for induction of synthetic lethality in tumor cells producing 2HG: qHTS for the HT-1080-IDH1KD cell line; 360,000 compounds, 2% hits; HT-1080 IDH1 knockdown viability, ATP luminescence, 48 h; Potency, µM (highest dose often 46.1 µM), inactives show at the top dose activity, negative = toxicity, usual class: cytotoxic;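 note: potency is the fitted concentration of half-maximal effect; 0% = DMSO wells and -100% = cell-free medium wells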
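Cytotoxicity counter-line: IDH1KD HT-1080, 48 h, CellTiter-Glo. Curves classed by r2, magnitude and activity.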
IL-1B inflam inh – qHTS for Inhibitors of Inflammasome Signaling: IL-1-beta AlphaLISA Primary Screen. 360,000 compounds, 4.7% hits. THP-1 LPS/ATP IL-1B secretion, AlphaLISA, 16 h; hits give low values. activity change, % at 57.5 µM; in the data active = activity change below about -50%; inconclusive = mostly about -30% to -49%
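Secreted IL-1B measured by AlphaLISA bead assay after 16 h compound exposure of THP-1 cells; compounds (final up to 57.5 uM) added 1 h before LPS (250 ng/mL) and ATP (1.25 mM) stimulation; lower signal means less secretion.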
DT40 TDP1 no CPT – qHTS for Inhibitors of human tyrosyl-DNA phosphodiesterase 1 (TDP1): qHTS in cells in absence of CPT; Potency, µM (doses to about 46.2 µM), inactives show top-dose activity change, negative = growth inhibition, usual class: inhibitors; 420,000 compounds, 15% hits; DT40 Tdp1-/- hTDP1 cells, no CPT, ATP luminescence, 48 h; note: potency is the fitted concentration of half-maximal effect; nearly all actives have a fitted effect of over 55% in size
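Compound effects on proliferation are scored in DT40 Tdp1-/-;hTDP1 cells in the absence of CPT. ATP levels (CellTiter-Glo luminescence) are recorded after a ≥48 hr, 37 °C incubation.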
Numbers without * were called inactive; ? = inconclusive; . = no result shown; [ ] = remark or other dose. Unless noted, calls come from the whole dose curve; as a rule, active = well fitted curve in the direction sought with a large enough effect; inconclusive = small, poorly fitted or top-dose-only effect, or another doubt; inactive = no such curve, though single readings can be large; an effect the other way counts as inactive or inconclusive. Unless noted, % is set by controls: 0 for no effect and ±100 for the full control effect.

SMILES | HT1080NT lethal | DT40 TDP1 CPT | HT1080 IDH1KD tx | IL-1B inflam inh | DT40 TDP1 no CPT
O=C(Cn1c(=O)c2c3c(sc2n(Cc2ccccc2)c1=O)CCCC3)NCCO | -2% | ? | -2% | -7 | ?
Cc1cc(C)c(OCC(=O)Nc2ccccc2N2CCCCC2)c(C)c1 | -3% | ? | -14% | 4 | ?
COc1cccc(C(=O)Nc2ccccc2C(=O)N2CCCC2)c1 | 18% | 4% | 14% | 9 | -1%
CCOC(=O)c1ccc(NC(=O)Cn2nnc(-c3ccccc3)n2)cc1 | -9% | ? | -24% | -20 | ?
Cc1cccc(-n2c(SCC(=O)c3ccccc3)nnc2-c2ccc(Br)cc2)c1 | . | 16µM* | . | . | 18µM*
O=C(NCc1ccc2c(c1)CCN2C(=O)c1ccc(Cl)cc1)c1cccc(F)c1 | . | 7% | . | . | 2%
CSCC[C@H](NC(=O)OC(C)(C)C)c1nnc(SCC=C(C)C)o1 | 13% | -26% | 3% | 14 | -13%
O=C(NCCCc1nc2ccccc2n1Cc1ccc(Cl)cc1)C1CCCCC1 | . | 16µM* | . | . | 21µM*
CCCNC(=O)NCCc1c(C)[nH]c2ccccc12 | 1% | 9% | 8% | 13 | -7%
CCOC(=O)C1=C(C)C(c2ccccc2)NC(=S)N1 (configuration not stated) | ? | -8% | -9% | -4 | -6%
O=c1c2ccccc2sn1-c1ccc(S(=O)(=O)N2CCCC2)cc1 | -1% | 3.3µM* | -3%[9.24 µM] | -102* | 5.2µM*
CCCCCC(=O)N1C[C@H](n2cc(-c3ccc(F)cc3)nn2)[C@@H](O)C[C@@H]1c1ccc(OC)cc1 | 6% | 2% | 2% | -9 | -30%
COc1ccc(Cn2nnc3c(=O)[nH]c(C4CCCN(C(=O)c5ccccc5Cl)C4)nc32)cc1OC (configuration not stated) | . | 2% | . | . | -22%
COCOCCn1cc(CN2CCS(=O)(=O)N(Cc3ccc(-c4ccc(OC)nc4)cc3)C(C)C2=O)nn1 (configuration not stated) | -2% | -13% | -3% | -2 | -19%
O=C(CN1C(=O)C2CC=CCC2C1=O)OCC(=O)c1ccc(Cl)c([N+](=O)[O-])c1 (configuration not stated) | 1% | ? | 2% | -3 | ?
COc1cc(NC(=O)CSc2nc3nc(C)c(Cc4ccccc4)c(C)n3n2)cc(OC)c1 | . | 21µM* | . | . | 8.2µM*
O=C1CSC(c2cccnc2)N1c1ccccc1 (configuration not stated) | -1% | -9% | 1% | 9 | -18%
COc1cc(/C=N/NC(=O)COc2ccc([N+](=O)[O-])cc2)ccc1OCC(=O)N1CCOCC1 | -6% | -19% | 1% | -9 | 16µM*
COc1ccc(Nc2cc(C)nc(N3CCN(C(=O)c4ccc5c(c4)OCO5)CC3)n2)cc1 | 0% | -27% | -14% | -12 | ?
Cc1cccc(N2CCN(C(=O)CS(=O)(=O)c3cccc4nsnc34)CC2)c1C | . | 16µM* | . | . | ?
Cc1ccc(NC(=S)N(C)C(c2ccccc2)c2ccccc2)cc1C | ? | ? | -1% | -1 | 23µM*
COc1cccc(-c2cc(C(=O)NCC3CCCO3)c3ccccc3n2)c1 (configuration not stated) | 6% | -19% | 7% | 24 | 18µM*
CCOC(=O)C1=C(COC(=O)/C=C/c2cc(Br)ccc2F)NC(=O)NC1C (configuration not stated) | -1% | -3% | -2% | 10 | -14%
CCOc1ccccc1NC(=O)N1CCCC(c2nc3c(nnn3Cc3ccc(C)cc3)c(=O)[nH]2)C1 (configuration not stated) | -22% | 29µM* | ? | -1 | ?
COc1cc(-c2nc(-c3ccccc3)c(-c3cccs3)[nH]2)cc(OC)c1OC | 0% | 16µM* | ? | ? | 23µM*
SMILES | HT1080NT lethal | DT40 TDP1 CPT | HT1080 IDH1KD tx | IL-1B inflam inh | DT40 TDP1 no CPT
CCOC(=O)c1noc2ncnc(N3CCN(c4cccc(C(F)(F)F)c4)CC3)c12 | . | 16µM* | . | . | 13µM*
COc1ccc(OC)c(/C=C/C(=O)OCC(=O)N2C(C)CCCC2C)c1 (configuration not stated) | -5% | ? | 9% | -28 | 10µM*
COc1cc(/C=C/C(=O)OCC(=O)NCC2CCCCC2)ccc1O | -4% | -12% | -1% | 0 | ?
O=C(C1CCC1)N1CCc2cc(S(=O)(=O)NCCCN3CCCCC3)ccc21 | -16% | -11% | 3% | 3 | -8%
N#Cc1ccc(NC(=S)NC(=O)CCc2ccc(S(=O)(=O)N3CCOCC3)cc2)cc1 | 22% | 13µM* | -12% | 23 | ?
CCO[C@@H]1OC(C(=O)N2CCCCCCC2)=C[C@H](C2CCCCC2)[C@H]1CCCO | 6% | 13µM* | -7% | -26 | ?
O=C(Nc1ccc(F)cc1)[C@H](Cc1ccccc1)N1Cc2ccccc2C1=O | . | -26% | . | . | ?
CC1(C)CC(=O)C(C=Nc2ccc(N)cc2)=C(O)C1 | 0% | -15% | -4% | -25 | -2%
COc1ccc(OCCNC(=O)c2ccccc2OCC(=O)Nc2ccc(NC(C)=O)cc2)cc1 | -9% | 18µM* | -3% | 3 | 15µM*
CC(C)(C)n1nnnc1C(c1ccc(C(F)(F)F)cc1)N(Cc1ccc(F)cc1)Cc1ccco1 (configuration not stated) | ? | ? | -24% | -15 | 21µM*
CS(=O)(=O)c1ccc(NC(=O)C2CCCN(C(=O)c3ccc(Cl)cc3)C2)cc1 (configuration not stated) | 8% | -27% | -5% | 22 | ?
Cc1ccc([N+](=O)[O-])cc1NC(=O)CN(C(=O)c1ccc(Cl)cc1)C1CCCCC1 | -14% | 21µM* | ? | -28 | 18µM*
CCOc1ccc(CCN2C(=S)N([C@@H](CC(C)C)CN3CCCC3CN3C(=S)NC[C@@H]3CC(C)C)C[C@@H]2Cc2ccccc2)cc1 (some centres not stated) | -1% | 16µM* | 4% | 15 | 18µM*
Cc1ccccc1NC(=O)Cn1c(=O)oc2ccccc21 | 14% | 3.7µM* | 2% | 13 | 2.1µM*
COc1ccc(NC(=O)CN(C)C(=O)c2oc3ccccc3c2C)cc1 | 3% | -3% | 0% | 14 | -10%
Cc1cccc2sc(N(CCCN(C)C)C(=O)COc3ccccc3)nc12 | . | -5% | . | . | -6%
